From PubChem BioAssay (NCATS)
Records with an inconclusive call do not appear. Calls of active or inactive are those of the source. Calls come from the whole dose curve; as a rule, active = well fitted cell-killing curve with a large enough effect; inconclusive = small, poorly fitted or top-dose-only effect; inactive = flat fitted curve, though single readings scatter.

Columns and labels:
[1] = Cell Viability - LYMP2-025 (AID 976); note: series mostly up to about 92 µM
Outline: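 Seed 2500 LYMP2-025 cells/well; 5 hr at 37 C; add compound; 24 hr at 37 C; add CellTiter-Glo; 30 min RT; read luminescence. AC50 from Hill-modelled concentration-response.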

[2] = Cell Viability - LYMP2-002 (AID 977); note: series mostly up to about 92 µM
Outline: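 Luminescent ATP readout (CellTiter-Glo, 30 min room temperature) after 24 h compound exposure at 37 C of a human lymphoblastoid line, 2500 cells/well. AC50 values derived by standard Hill fitting of qHTS concentration-response data.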

[3] = Cell Viability - LYMP2-006 (AID 978); note: series mostly up to about 92 µM; nearly all actives have a fitted effect of over 60% in size
Outline: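 Concentration-dependent loss of intracellular ATP in a human lymphoblastoid line after 24 hr treatment at 37 C was measured by CellTiter-Glo luminescence, with AC50 values obtained from standard Hill-equation modelling.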

[4] = Cell Viability - LYMP2-007 (AID 979);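 note: cells exposed to compound for 24 h before reading; nearly all actives have a fitted effect of over 60% in size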
Outline: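 Luminescent ATP signal (CellTiter-Glo) serves as the viability read-out after 24 hr compound treatment of lymphoblastoid cells in complete medium at 37 C. Concentration-response data were fitted to the Hill equation to give AC50 values.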

[5] = Cell Viability - LYMP2-008 (AID 980); note: nearly all actives have a fitted effect of over 60% in size
Outline: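 qHTS, human lymphoblastoid line, 2500 cells/well; 5 hr preincubation, 24 hr compound, 37 C. CellTiter-Glo ATP luminescence. AC50 via Hill equation. Tetraoctylammonium bromide positive control.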

[6] = Cell Viability - LYMP2-010 (AID 981); note: nearly all actives have a fitted effect of over 55% in size
Outline: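 Luminescent ATP signal (CellTiter-Glo) served as the viability read-out. Cells of the human lymphoblastoid line were treated with compound over a concentration range for 24 hours at 37 C, and AC50 values came from Hill-equation modeling.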

[7] = Cell Viability - LYMP2-012 (AID 982);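 note: cellular ATP by luciferase luminescence where a drop means cytotoxicity; cells exposed to compound for one day before reading; nearly all actives have a fitted effect of over 55% in size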
[8] = Cell Viability - LYMP2-014 (AID 983); note: series mostly up to about 92 µM; nearly all actives have a fitted effect of over 50% in size
Outline: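 Luminescent ATP signal (CellTiter-Glo, 30 min at room temperature) serves as the viability read-out after 24 hr compound exposure at 37 C. Cells were seeded at 2500 per well and settled 5 hr beforehand.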

[9] = Cell Viability - LYMP2-016 (AID 984); note: nearly all actives have a fitted effect of over 55% in size
Outline: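 Acute toxicity in a Coriell human lymphoblastoid line is scored as loss of intracellular ATP over 24 h of treatment in complete medium. CellTiter-Glo signal is fitted across concentrations with the Hill equation to give AC50.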

[10] = Cell Viability - LYMP2-018 (AID 985); note: nearly all actives have a fitted effect of over 50% in size
Outline: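 Luminescent ATP signal (CellTiter-Glo, read after 30 min at room temperature) reports viable cells after 24 hr compound treatment at 37 C. Concentration-response data were fitted to the standard Hill equation for AC50.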

[11] = Cell Viability - LYMP2-020 (AID 986); note: series mostly up to about 92 µM; nearly all actives have a fitted effect of over 55% in size
Outline: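 Luminescent ATP signal (CellTiter-Glo, 30 min at room temperature) is the read-out after 24 h compound treatment of lymphoblastoid cells at 37 C. AC50 values come from Hill-equation fits across concentrations.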

[12] = Cell Viability - LYMP2-022 (AID 987); note: nearly all actives have a fitted effect of over 55% in size
Outline: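 qHTS: human lymphoblastoid cells 2500/well; 5 hr 37 C; cpd added; 24 hr 37 C; CellTiter-Glo, 30 min RT; luminescence. AC50 via Hill fit; tetraoctylammonium bromide positive ctrl.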

[13] = Cell Viability - LYMP2-024 (AID 988); note: nearly all actives have a fitted effect of over 60% in size
Outline: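 Steps: seed 2500 cells/well, 5 hr 37 C; add compound, 24 hr 37 C; add CellTiter-Glo, 30 min room temperature; read luminescence. AC50 derived by Hill modelling of concentration-dependent ATP loss.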

[14] = Cell Viability - LYMP2-026 (AID 989); note: nearly all actives have a fitted effect of over 50% in size
Outline: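 Luminescent ATP signal (CellTiter-Glo, 30 min room temperature) measures viable lymphoblastoid cells after 24 hr compound treatment at 37 C. Decreased ATP reflects acute toxicity; AC50 values come from Hill-equation modeling.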

[15] = Cell Viability - LYMP1-002 - Assay at 24 hr (AID 993)
Outline: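 Cells plated 2500/well, 5 hr 37 C; compounds added, 24 hr 37 C; CellTiter-Glo added, 30 min RT; luminescence read. Tetraoctylammonium bromide positive control. Hill-equation AC50.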

[16] = Cell Viability - LYMP1-002 - Assay at 40 hr (AID 994); note: nearly all actives have a fitted effect of over 60% in size
Outline: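 Luminescent ATP signal served as the viability readout, with decreases taken as toxicity. Cells were treated with compounds across a concentration range for 40 hours at 37 C, and AC50 values came from standard Hill modeling.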

Measured: outcome

CC1=CC(=O)CC(C)(C)C1(O)/C=C/C(C)=C\C(=O)O (stereo unspecified)
inactive: all assays above
